Whole data set: some 33,000 sequences, median “normalized occupancy” near 0.075, cut for the highest 2% near 0.095. The entries come from a sample that favours the highest values as a whole.
Each sequence was assayed against MaxL homodimer (Homo sapiens, UniProt P61244 1-160) (assay: universal protein-binding microarray (PBM); PBS-based mixture, 10 nM His-tagged protein dimer, 2% milk, 200 ng/uL BSA, 50 ng/uL salmon testes DNA, 0.02% TX-100; detection with Alexa 488 anti-His antibody;; high values mean tight binding). Conditions: protein: recombinant; tags: C-terminal His-tag (pET21a); chain copies: 2; dsDNA, one strand shown.
Chain of MaxL homodimer (P61244 whole entry): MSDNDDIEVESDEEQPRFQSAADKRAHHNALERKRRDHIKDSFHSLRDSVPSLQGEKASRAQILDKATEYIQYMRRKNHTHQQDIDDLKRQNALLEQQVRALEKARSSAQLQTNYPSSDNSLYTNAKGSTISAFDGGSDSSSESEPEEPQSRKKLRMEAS
In short: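 Binding occupancy is a fluorescence intensity normalised to the intensity of the highest-ranked sequence word. Those intensities came from 8-mers on Agilent 4 x 44 K 'all 10-mer' universal arrays incubated with 10 nM His-tagged protein dimer. Bound protein was detected with 10 ng/μL fluorophore-conjugated anti-His antibody before scanning on a GenePix 4400A.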

Sequence | binding signal [normalized occupancy]
CTATTTTC | 0.0775
ACAGAAGA | 0.0734
ATGAGGGA | 0.0908
GATTGCAC | 0.0761
AGATGTTG | 0.0819
AAGTGGGA | 0.0771
CATGACCG | 0.0795
CACCATGA | 0.0873
ACACGCGT | 0.13
AGATGTAT | 0.0832
AGACCTTA | 0.0772
ACCCATGG | 0.0853
AAACGTGA | 0.099
GATGCTTA | 0.0759
TCAGGCAA | 0.0718
ACGCCACT | 0.0784
ATCCACGA | 0.0905
ATCACGTC | 0.0875
CATCAAGC | 0.0726
CTACGCCA | 0.0777
TCGTGCCA | 0.0874
CAATCACC | 0.0797
AGCGTGCC | 0.0969
ACAGCACG | 0.0906
ACGTTGAC | 0.0793

Sequence | binding signal [normalized occupancy]
ATAACATG | 0.0981
ATCATGGG | 0.0858
GACAAAAC | 0.0749
GCTAAATA | 0.079
GTCAGAGA | 0.073
CCACGGGC | 0.076
CATGCGGA | 0.126
ATTCACCG | 0.0732
CCACCTGG | 0.105
CACGTACC | 0.0843
CCGGTGAG | 0.0746
CACGGGGG | 0.101
ACCGTGCG | 0.0828
CATGCTCA | 0.099
CTATGCCA | 0.0777
ACGGCGTG | 0.0958
AGGGTCAC | 0.0776
AACGCGGC | 0.0757
AAACGTAC | 0.074
GCGCGTGA | 0.106
GACGAGAC | 0.0761
CTCCACGC | 0.101
GCACCTGC | 0.0846
ACGTGCTA | 0.109
ATGCGTAG | 0.0832

Sequence | binding signal [normalized occupancy]
AGTGCCTC | 0.0729
CGACGTCA | 0.0748
GCATGTCA | 0.0972
CATGACGG | 0.0797
ACAAACCT | 0.0779
ATTGATAA | 0.0774
ACACGTGA | 0.383
AGCACATC | 0.0841
CACATGGC | 0.199
CCCGTGAG | 0.0759
AGATGTGG | 0.0868
AAGAAGGA | 0.0794
ACATGGCA | 0.0904
CAAACCGA | 0.0737
AATCTAAC | 0.0749
AGTCACGA | 0.0912
CCCCCCCA | 0.0901
CACACACA | 0.087
ACATATGG | 0.0977
CTTGATGA | 0.0755
ACATAAGA | 0.0789
AACGTACT | 0.0746
GGAGAACA | 0.0748
ACATGCTG | 0.124
CAAGGAAC | 0.079

Sequence | binding signal [normalized occupancy]
AGATGCAC | 0.0867
GATGCATC | 0.0787
CACGAATG | 0.0777
ACCGTGCT | 0.0773
ACGCCTGG | 0.0735
CGCATTTC | 0.0783
CGCATGTC | 0.105
ACATGAAG | 0.0842
AAGCACTA | 0.0755
ACGCTGAC | 0.0735
CACCCATA | 0.0892
GGCGTGAA | 0.0776
CACAGGTG | 0.0857
GCAACACA | 0.0795
CTATATGC | 0.0831
ACACGCCC | 0.0863
CCGCTAAG | 0.0719
ACATGTCT | 0.0899
GCACGCGC | 0.15
GATGGCAA | 0.0752
ACCTGCGT | 0.0757
AGGCAGTA | 0.0728
AAGCATGA | 0.101
CTCCACGA | 0.0817
CAGTAGAA | 0.0771

Sequence | binding signal [normalized occupancy]
AGGCGTTA | 0.0751
ACCGTACA | 0.0768
GAGACATA | 0.0802
CTCGTTTC | 0.0748
CCACGTGA | 0.482
GTGGAAAA | 0.0879
AACCCATT | 0.0783
AATGCGGA | 0.0802
AACGCATT | 0.0767
CGTGTGTC | 0.0936
ACGCCACA | 0.0778
GACACGCC | 0.0849
AATGCGAC | 0.0782
AGGCTTTA | 0.0758
AATGCTAC | 0.0772
GTGCCTTA | 0.0789
CGCGCACG | 0.0959
CCATATAG | 0.087
GCATAAAA | 0.0781
CGTGTATA | 0.0906
AGAGCATC | 0.0755
ACGTGTTC | 0.104
AAGCTACG | 0.0726
AGACATGC | 0.102
CACCCACG | 0.0964

Sequence | binding signal [normalized occupancy]
GTAGTTGA | 0.0738
CATGTATA | 0.089
AAATAAAA | 0.079
ACCATATA | 0.0814
CCATGTAA | 0.0855
ACAGGTCA | 0.0797
GGTAACTA | 0.077
CAGGCATA | 0.0804
GGAGACAA | 0.0754
AAACGCGG | 0.0761
ACAGCATA | 0.0896
GTTGTTTA | 0.0784
GATGTGTA | 0.0848
ACGCGAAG | 0.0765
GGCATTAC | 0.0758
CCCCATGA | 0.0895
CCATGCGC | 0.121
GACGCTGC | 0.0724
TGAGTTAA | 0.078
CATTGACG | 0.0792
CCGTTCTC | 0.0814
CCGTGGGA | 0.0775
CACACATA | 0.0896
TGCGTGAA | 0.0808
AAACATTA | 0.0779

Sequence | binding signal [normalized occupancy]
CAGCAGAG | 0.0727
AGCGCATC | 0.0737
CGCGTGGA | 0.147
CACACGAG | 0.0978
ATAACACA | 0.0874
CCGCACGA | 0.0824
ACATGGGG | 0.101
ATACAAGG | 0.0755
AGTTGGTC | 0.0747
ATATGCCA | 0.0822
GACACTTA | 0.0771
AAATGGGG | 0.0777
ACCACGAA | 0.0771
AGAGTTAA | 0.0737
GTATGATA | 0.0877
CAGCATCG | 0.0732
CAGCATGC | 0.126
ATGCCACG | 0.101
GAACATTA | 0.0812
CACACACG | 0.0916
TCGCACGA | 0.0806
ATAGTCAG | 0.0801
GATGCCGA | 0.0738
GAAGTGAC | 0.0733
AAGGTGTC | 0.0775

Sequence | binding signal [normalized occupancy]
AAAATGAC | 0.0766
CAACGTGC | 0.122
CAAGAAAC | 0.0724
CGTGCTTC | 0.0896
TACTACGA | 0.0764
GAACGTGA | 0.0801
AAATGGTA | 0.0806
ATCATGAT | 0.0928
CCACATAA | 0.0799
AACATCAC | 0.0837
GTGCCCTA | 0.0772
AGTATTAT | 0.0827
CTCCCGCC | 0.0726
AATATGGC | 0.0866
AGCACGAA | 0.0827
CGCAACTA | 0.0738
CCACGCAA | 0.0865
CAACATGA | 0.0936
CCATGCTA | 0.0945
CGTGCACA | 0.0958
GACCATGA | 0.0823
ACATGACC | 0.0952
AGTGTGTA | 0.0806
AGCACATA | 0.0807
GTGACCCA | 0.0762

Sequence | binding signal [normalized occupancy]
CCTGTGAG | 0.0762
CCACGAAG | 0.0767
AGAACGCG | 0.0788
ACGTGACA | 0.108
ACATGGTC | 0.104
ACAACATA | 0.0833
TATGCCGA | 0.0757
AGGTGTAG | 0.0785
CACGTGAG | 0.245
TCACGTGA | 0.19
GTCACCTA | 0.0725
ATGTGTCG | 0.0903
ACACGCAT | 0.0976
AAGTGACC | 0.0751
GGAAGAGA | 0.0767
CTCAAATA | 0.0761
AGAACAAT | 0.0787
AAATGTGT | 0.0811
ATGCGTTC | 0.0856
CGCTCGAG | 0.0757
AGTATCAA | 0.0766
ACACGCAA | 0.087
AGCACATG | 0.187
ACTCATGG | 0.0945
CTGACCTC | 0.0774

Sequence | binding signal [normalized occupancy]
AGCACGTG | 1
CCTAGATA | 0.0756
AGCCATGC | 0.0996
CATGAGTA | 0.0969
GAACGCGA | 0.0778
GAGGGGAA | 0.0755
ATGGCTCA | 0.0798
CTTCATGC | 0.0794
CACGTTAA | 0.0921
AGCATAAC | 0.0787
ATACGAGA | 0.0785
CGGCAGCC | 0.0724
CCGTGAGG | 0.0784
ACATATGA | 0.0952
CGGCATGC | 0.109
ACATATCC | 0.0835
CAGTCAGG | 0.0732
CTCCACCA | 0.075
AAAACGAT | 0.0742
GACGCTTA | 0.0768
ACCACAAA | 0.0758
TACGGGCA | 0.0723
ACAATAGA | 0.0762
GCCTACCC | 0.0797
CATGCTTC | 0.106

Sequence | binding signal [normalized occupancy]
CCATTCAA | 0.0785
CTACACAC | 0.093
ACGACGAG | 0.0759
TACAGACA | 0.0803
CCGCGTGA | 0.142
ACAATGAA | 0.0787
ACAGGTGG | 0.0985
ATACGTGA | 0.081
ACCACGTG | 0.773
CACCACGA | 0.082
GCACATGA | 0.12
GCGCATGA | 0.0897
GTACGGGA | 0.0747
AATGCCGC | 0.0765
GTATATCA | 0.0787
CACGTTGA | 0.115
AACACGAA | 0.0741
TAGTTAAA | 0.0739
CACTTTTA | 0.0728
ACGTTGAA | 0.083
GATGCTAA | 0.0749
ACATCAGT | 0.0736
CAATGCAC | 0.0848
CCGTGCCA | 0.0772
CTGAATAC | 0.0791

Sequence | binding signal [normalized occupancy]
AGTGATGG | 0.0766
TGTGCACA | 0.0902
GATGACCA | 0.0763
CATGTACC | 0.0843
GCGCGTTA | 0.0795
CATGCCAC | 0.0989
TAAAGGAA | 0.0741
GGTGGTAA | 0.0793
CCATGTAC | 0.086
CATGCGAA | 0.0898
ATAAGAGG | 0.073
AAGTGGAA | 0.072
ACCATTGC | 0.0746
AACGCATC | 0.0731
AAAACGTG | 0.122
GGCATACA | 0.0776
CCTATTAA | 0.0743
GAGGTGGC | 0.0764
GGCGTGCA | 0.0978
GTGCGTGA | 0.0887
AAGCATAC | 0.0751
AACATGGA | 0.0836
CGCTTATA | 0.0805
AAGGTGGA | 0.0747
GATCACCC | 0.0786

Sequence | binding signal [normalized occupancy]
AAATGTGG | 0.088
ACATGCGG | 0.129
ATGCTATA | 0.0889
CACGCATA | 0.0976
CCACGTGC | 0.814
AATAACCC | 0.0806
GTACGGAA | 0.0756
AGGCGAGG | 0.0752
ACCACGCG | 0.187
ACGCGCGA | 0.0786
ACTCGTGG | 0.0955
CTGTGTGA | 0.0738
AAGAGCAG | 0.0746
CATTAAGA | 0.0765
ACGCACAG | 0.076
CGCGGGAC | 0.0733
CCCTAACC | 0.0758
ATATGCTG | 0.0875
CGAATTCC | 0.0757
GGGTGGAC | 0.0796
GTGCATAA | 0.0861
TGATAGAA | 0.0854
CACGAGAC | 0.1
GAGTGCAC | 0.082
CACAGCAA | 0.0762

Sequence | binding signal [normalized occupancy]
ATCCACAA | 0.077
AATGCGGC | 0.0814
ACTCTGAA | 0.0737
CCAGTTGC | 0.0718
CCGTGACC | 0.075
AGCCATGG | 0.0832
GCCATCAC | 0.0781
CAACATCG | 0.0784
CAAGCTGG | 0.0721
CGTGTGTA | 0.0944
CGCGTAAC | 0.0752
CAGCGGTA | 0.0751
AATGCACT | 0.0779
ACTTTGTC | 0.0738
AACAGGTG | 0.102
GCACGTCC | 0.0788
GTTCGTAA | 0.0774
GATGAAAC | 0.0811
ACGCTGTA | 0.0841
